Counter-ions that a name gives are not always drawn.
Columns and labels:
Settings in all cases: compound concentration in added solution (µM; 5 µl added to 20 µl cells): 10; 18 h
A431 [1] = assay: LBPA endosome anti-LBPA integrated intensity (sum per cell), Z-score; higher = more LBPA staining
How it was run: (§1)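 Duplicate 384-well imaging plates were prepared with 5 µl of 10 µM compound solution per well, and 3,500 HeLa MZ or A431 cells in 20 µl were added on top. Following 18 h of incubation and fixation in 4% PFA, cells received 6C4 anti-LBPA antibody, filipin, propidium iodide and CellTracker green. Four images per well at 20× were segmented in MetaXpress to yield per-cell integrated LBPA or filipin intensity, whole-cell or within LBPA endosomes. These intensities are reported as Z-scores normalised in AcuityXpress.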

HeLa MZ [2] = assay: as above
How it was run: as §1

A431 [3] = assay: whole-cell filipin (free cholesterol) integrated intensity, Z-score; higher = more cholesterol staining
How it was run: as §1

HeLa MZ [4] = assay: as above
How it was run: as §1

A431 [5] = assay: filipin (cholesterol) integrated intensity within LBPA endosomes, Z-score; higher = more cholesterol in LBPA endosomes
How it was run: as §1

HeLa MZ [6] = assay: as above
How it was run: as §1

Structure (SMILES) | LBPA endosome anti-LBPA integrated intensity (z-score) (A431 [1]) | LBPA endosome anti-LBPA integrated intensity (z-score) (HeLa MZ [2]) | whole-cell filipin (z-score) (A431 [3]) | whole-cell filipin (z-score) (HeLa MZ [4]) | filipin (z-score) (A431 [5]) | filipin (z-score) (HeLa MZ [6])
CCCc1nc(C)c2c(=O)nc(-c3cc(S(=O)(=O)N4CCN(CC)CC4)ccc3OCC)[nH]n12 [Vardenafil] | -0.314 | 1.35 | 0.127 | 0.375 | -0.156 | 0.224
OCCOCCN1CCN(C(c2ccccc2)c2ccc(Cl)cc2)CC1 (stereo not drawn) [Hydroxyzine dihydrochloride] | 0.255 | 0.53 | 0.266 | -0.465 | 0.492 | 0.489
CC1CS(=O)(=O)CCN1/N=C/c1ccc([N+](=O)[O-])o1 (stereo not drawn) [Nifurtimox] | -0.541 | -0.54 | 0.0023 | -0.211 | -0.444 | -0.628
N[C@@H](Cc1cc(I)c(Oc2ccc(O)c(I)c2)c(I)c1)C(=O)O [Liothyronine] | -0.519 | 0.00578 | -0.411 | -0.281 | -0.479 | -0.592
NC[C@H]1O[C@H](O[C@H]2[C@H](O[C@@H]3O[C@H](CO)[C@@H](O)[C@H]3O)[C@@H](O)[C@H](N)C[C@@H]2N)[C@H](N)[C@@H](O)[C@@H]1O [Ribostamycin sulfate salt] | -0.548 | 1.92 | -0.165 | 2.24 | -0.516 | -0.59
NS(=O)(=O)c1cc(Cl)c(Cl)c(S(N)(=O)=O)c1 [Dichlorphenamide] | -0.34 | -0.217 | -0.00386 | 0.196 | -0.409 | -0.301
CC(=O)CC(c1ccccc1)c1c(O)c2ccccc2oc1=O (stereo not drawn) [Warfarin] | -0.409 | 0.393 | 0.206 | 0.0343 | -0.461 | -0.372
CCOC(=O)[C@@](C)(N)Cc1ccc(O)c(O)c1 [Methyldopate hydrochloride] | -0.346 | -0.632 | -0.323 | -0.577 | -0.327 | -0.42
CC(C)C(=O)Nc1ccc([N+](=O)[O-])c(C(F)(F)F)c1 [Flutamide] | -0.32 | 0.353 | -0.407 | -0.0656 | -0.384 | -0.392
CC(CNC1CCCCC1)OC(=O)c1ccccc1 (stereo not drawn) [Hexylcaine hydrochloride] | -0.125 | -0.0338 | -0.478 | -0.747 | -0.345 | -0.436
C=C(CC)C(=O)c1ccc(OCC(=O)O)c(Cl)c1Cl [Ethacrynic acid] | -0.359 | -0.213 | -0.0585 | 0.416 | -0.423 | -0.312
CCC[C@H](N[C@@H](C)C(=O)N1[C@H](C(=O)O)C[C@@H]2CCCC[C@@H]21)C(=O)OCC [Perindopril] | -0.273 | -0.885 | 0.0463 | -0.4 | -0.305 | -0.603
Nc1nc2c(ncn2COCCO)c(=O)[nH]1 [Acyclovir] | -0.598 | -1.1 | -1.13 | -0.395 | -0.557 | -0.66
COc1ccc2[nH]c([S+]([O-])Cc3ncc(C)c(OC)c3C)nc2n1 (stereo not drawn) [Tenatoprazole] | -0.331 | 0.434 | -0.478 | 0.112 | -0.438 | -0.258
CN(C)c1ccc(O)c2c1C[C@H]1C[C@H]3[C@H](N(C)C)C(O)=C(C(N)=O)C(=O)[C@@]3(O)C(O)=C1C2=O [Minocycline hydrochloride] | -0.618 | -1.91 | -1.01 | -1.52 | -0.639 | -0.888
O=C(O)/C=C/c1ccc(Cn2ccnc2)cc1 [Ozagrel hydrochloride] | -0.373 | 0.0325 | 0.164 | 0.704 | -0.284 | -0.0855
CCCN(CCC)C(=O)C(CCC(=O)O)NC(=O)c1ccccc1 (stereo not drawn) [Proglumide] | -0.629 | -1.36 | -1.22 | -0.766 | -0.53 | -0.607
CC(=O)/N=c1/sc(S(N)(=O)=O)nn1C [Methazolamide] | -0.623 | -1.23 | -0.758 | -0.523 | -0.506 | -0.535
NC(=O)C(c1ccccc1)(c1ccccc1)[C@@H]1CCN(CCc2ccc3c(c2)CCO3)C1 [Darifenacin hydrobromide] | 3.46 | 1.76 | 3.28 | 1.47 | 2.87 | 3.06
O=C(O)Cc1ccc(-c2ccccc2)cc1 [Felbinac] | -0.537 | -0.83 | -0.402 | -0.285 | -0.525 | -0.491
CC(C)C(=O)c1c(C(C)C)nn2ccccc12 [Ibudilast] | -0.434 | -0.686 | 0.153 | -0.112 | -0.402 | -0.704
Cc1c(Cl)cccc1Nc1ccccc1C(=O)O [Tolfenamic acid] | -0.417 | -0.76 | -0.809 | -0.604 | -0.464 | -0.636
Cc1ccc(/C(=C\CN2CCCC2)c2ccccn2)cc1 [Triprolidine hydrochloride] | -0.168 | 0.494 | -0.873 | -0.689 | -0.378 | -0.0781
CCCCc1cc2ccccc2c(OCCN(C)C)n1 [Dimethisoquin hydrochloride] | 2.89 | 2.04 | 2.32 | 0.247 | 2.27 | 0.845

Structure (SMILES) | LBPA endosome anti-LBPA integrated intensity (z-score) (A431 [1]) | LBPA endosome anti-LBPA integrated intensity (z-score) (HeLa MZ [2]) | whole-cell filipin (z-score) (A431 [3]) | whole-cell filipin (z-score) (HeLa MZ [4]) | filipin (z-score) (A431 [5]) | filipin (z-score) (HeLa MZ [6])
Cc1cc(C(C)(C)C)cc(C)c1CC1=NCCN1 [Xylometazoline hydrochloride] | -0.127 | 0.671 | 0.316 | 0.463 | 0.0924 | 0.303
COc1ccc2cc([C@H](C)C(=O)O)ccc2c1 [Naproxen] | -0.53 | -0.655 | -0.923 | -0.439 | -0.525 | -0.644
NCCNCCNCCNCCN [Tetraethylenepentamine pentahydrochloride] | -0.276 | -0.00928 | 0.0109 | 0.146 | -0.392 | -0.197
CN1CCCC(CC2c3ccccc3Sc3ccccc32)C1 (stereo not drawn) [Metixene hydrochloride] | 3.73 | 1.25 | 0.301 | -0.563 | 3.15 | 1.94
O=C1CCc2cc(OCCCCc3nnnn3C3CCCCC3)ccc2N1 [Cilostazol] | -0.386 | -0.0616 | -0.68 | -0.703 | -0.49 | -0.5
COc1cc(N)c(Cl)cc1C(=O)NC1CCN(Cc2ccccc2)CC1 [Clebopride maleate] | 0.365 | 2.01 | -0.171 | 0.217 | 0.0875 | 0.539
CCN1CCC[C@H]1CNC(=O)c1c(OC)ccc(Br)c1OC [Remoxipride Hydrochloride] | -0.395 | 0.278 | -0.41 | -0.384 | -0.372 | -0.266
Cc1onc(-c2ccccc2Cl)c1C(=O)N[C@@H]1C(=O)N2[C@@H]1SC(C)(C)[C@@H]2C(=O)O [Cloxacillin sodium salt] | -0.451 | -0.521 | -0.641 | -0.277 | -0.516 | -0.434
CC[C@H]1OC(=O)[C@H](C)[C@@H](O[C@H]2C[C@@](C)(OC)[C@@H](O)[C@H](C)O2)[C@H](C)[C@@H](O[C@@H]2O[C@H](C)C[C@H](N(C)C)[C@H]2O)[C@](C)(OC)C[C@@H](C)C(=O)[C@H](C)[C@@H](O)[C@]1(C)O [Clarithromycin] | -0.524 | 0.332 | -0.0542 | 0.0043 | -0.407 | -0.21
CC(C)(Oc1ccc(CCNC(=O)c2ccc(Cl)cc2)cc1)C(=O)O [Bezafibrate] | -0.429 | -0.597 | -0.437 | -0.728 | -0.456 | -0.612
CN1CCC(=C2c3ccccc3C=Cc3ccccc32)CC1 [Cyproheptadine hydrochloride] | 2.41 | 0.629 | 1.01 | -1.18 | 2.25 | 0.976
CCN[C@H]1C[C@H](C)S(=O)(=O)c2sc(S(N)(=O)=O)cc21 [Dorzolamide hydrochloride] | -0.573 | -0.633 | 0.0896 | 0.22 | -0.481 | -0.217
CNCCCN1c2ccccc2CCc2ccccc21 [Desipramine hydrochloride] | 2.09 | 0.947 | 1.99 | 0.636 | 2.34 | 2.58
CC[N+](C)(C)c1cccc(O)c1 [Edrophonium chloride] | -0.613 | -1.29 | -0.969 | -0.842 | -0.456 | -0.596
CCc1nc(N)nc(N)c1-c1ccc(Cl)cc1 [Pyrimethamine] | 0.585 | 0.917 | 0.585 | -0.093 | -0.133 | -0.422
Cc1cc(=O)oc2cc(O)ccc12 [Hymecromone] | -0.504 | -0.0954 | -0.674 | -0.684 | -0.459 | -0.528
CCCC1O[C@@H]2C[C@H]3[C@@H]4CCC5=CC(=O)C=C[C@]5(C)[C@H]4[C@@H](O)C[C@]3(C)[C@]2(C(=O)CO)O1 (stereo partly drawn) [Budesonide] | -0.313 | -0.695 | 0.452 | 0.254 | -0.143 | 0.318
CCC1(c2ccccc2)C(=O)NCNC1=O [Primidone] | -0.559 | -0.0866 | -0.586 | -0.472 | -0.509 | -0.574
COC(=O)[C@H]1[C@H]2C[C@@H]3c4[nH]c5cc(OC)ccc5c4CCN3C[C@H]2C[C@@H](OC(=O)c2cc(OC)c(OC)c(OC)c2)[C@@H]1OC [Reserpine] | 3.11 | 2.24 | 2.19 | 1.75 | 2.34 | 1.96
CN(C)CCCSC(=N)N [Dimaprit dihydrochloride] | -0.577 | -1.27 | -0.259 | -0.607 | -0.452 | -0.519
CCCc1ncc(C[n+]2ccccc2C)c(N)n1 [Amprolium hydrochloride] | -0.558 | -1.09 | -0.581 | -0.0131 | -0.483 | -0.419
CC[C@H]1OC(=O)[C@H](C)[C@@H](O[C@H]2C[C@@](C)(OC)[C@@H](O)[C@H](C)O2)[C@H](C)[C@@H](O[C@@H]2O[C@H](C)C[C@H](N(C)C)[C@H]2O)[C@](C)(O)C[C@@H](C)[C@@H]2N[C@@H](COCCOC)O[C@H]([C@H]2C)[C@]1(C)O [Dirithromycin] | -0.436 | -0.0354 | -0.786 | -0.252 | -0.507 | -0.38
Cc1ccccc1N1C(=O)c2cc(S(N)(=O)=O)c(Cl)cc2NC1C (stereo not drawn) [Metolazone] | -0.495 | -0.0744 | -0.881 | 0.441 | -0.436 | -0.348
CO/N=C(\C(=O)N[C@@H]1C(=O)N2C(C(=O)O)=C(COC(N)=O)CS[C@H]12)c1ccco1 [Cefuroxime sodium salt] | -0.467 | -0.812 | -0.402 | 0.0343 | -0.419 | -0.472

Reference: the supplement of paper PMC6607015
